Compound activity as filed in PubChem.
ER stress death – ER stress cell death inhibition; actives 0.33% (n = 48,000); CSM14.1 thapsigargin ER stress survival, ATP luminescence; relative survival (cellular ATP), % at 15 µg/mL (by protocol);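 active means survival measured by cellular ATP above 50% at 15 µg/ml in the first screen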;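 further: cell death triggered by about 15 µM thapsigargin; ATP read 24 h after thapsigargin was added; plate controls were thapsigargin with DMSO for no effect and DMSO without thapsigargin for full effect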
Numbers without * were called inactive. This is one part of a sample in which hits are shown more often than they occur.

SMILES	ER stress death
CCOC(=O)C1CCN(C2=NC(=O)/C(=C/c3ccc(N(C)C)cc3)S2)CC1	3.1
CCOc1ccccc1N1CCN(C(=O)c2cccc(Cl)c2)CC1	10.7
CCOc1ccccc1NC(=O)CN(c1ccc(C)cc1)S(=O)(=O)c1ccc(SC)cc1	5.1
CCOc1ccc(S(=O)(=O)N(CC(=O)Nc2ccccc2CC)c2ccc(C)cc2)cc1	0.5
O=C(NC(=S)Nc1ccc(-c2nc3ccccc3s2)cc1)c1ccc(Cl)cc1	-2.3
COc1cccc(CN2CCN(C3CCCCC3OC)CC2)c1OC (centres undefined)	0.0
COc1cc(C(=O)N2CCN(Cc3ccccc3C(F)(F)F)CC2)cc(OC)c1OC	7.7
COc1cc(C2Nc3ccc4ccccc4c3C3=C2C(=O)CC(C)(C)C3)cc(OC)c1O (centres undefined)	-0.6
COc1ccc(NC(=O)c2ccc(Nc3nnc(C)c4ccccc34)cc2)cc1	-3.1
O=S(=O)(NCc1ccc2c(c1)OCO2)c1ccc(Br)cc1	-3.1
CC1(C)OC2OC(C(=O)Nc3ccccc3)C3OC(C)(C)OC3C2O1 (centres undefined)	1.2
CCOc1ccccc1N1CCN(C(=O)c2cc(OC)c(OC)c(OC)c2)CC1	-4.0
COc1ccc(C2CC(C(F)(F)F)n3ncc(C(=O)Nc4ccc(F)cc4F)c3N2)cc1OC (centres undefined)	3.3
O=c1[nH]c(=S)n(-c2ccc(Cl)cc2)c(O)c1/C=C1\C=Nc2ccccc21	4.9
COc1nccc(Nc2ccccc2)c1C#N	2.0
CCOc1ccc(Nc2nc(-c3c(C)nc4sccn34)cs2)cc1	93.2*
COc1ccc(C2Nc3ccccc3NC3=C2C(=O)CC(C)(C)C3)cc1COc1ccc(F)cc1 (centres undefined)	60.9*
Cc1ccc(C2(c3ccc(C)cc3)CC2C(=O)Nc2ccncc2)cc1 (centres undefined)	-1.3
COc1ccc(OC)c(NC(=O)CSc2nc3ccccc3s2)c1	4.8
CCn1c2ccccc2c2cc(CN3CCN(Cc4ccc(OC)c(OC)c4OC)CC3)ccc21	-3.5
FC(F)(F)c1cccc(Nc2nc(-c3ccncc3)nc3ccccc23)c1	4.6
COc1ccc(C2CC(=O)C3=C(C2)Nc2ccccc2NC3c2ccc(OC)c(Br)c2)cc1 (centres undefined)	95.5*
CC(C)COc1ccc(C(=O)N/C(=C/c2ccccc2)C(=O)NCC(=O)OCc2ccccc2)cc1	80.4*
CCn1c2ccccc2c2cc(CN3CCN(C(=O)c4cc(OC)c(OC)c(OC)c4)CC3)ccc21	113.0*
CCC1=NN(C(=O)c2ccncc2)C(O)(C(F)(F)F)C1 (centres undefined)	4.9
SMILES	ER stress death
CN(C)c1ccc(/C=C/C(=O)c2ccc(Br)cc2)o1	56.0*
CCOC(=O)c1cnn(-c2ncnc3sc(CC)cc23)c1N	9.3
CCOc1ccccc1CN(CCc1ccc2c(c1)OCO2)Cc1cc(OC)ccc1OC	3.1
COc1ccc(CN2CCN(C(=O)c3ccc(-c4ccccc4)cc3)CC2)cc1OC	-6.5
Cc1ccc(NC(=O)c2ccc(Cl)cc2)cc1Cl	12.2
COC(=O)c1cc(NC(=O)CCCOc2ccc(Cl)cc2C)cc(C(=O)OC)c1	0.7
CC(=O)NNC(=O)c1cccc(Cl)c1	2.0
COc1ccc(-c2nc3ccccc3c(C(=O)Nc3ccc(C)cc3)c2C)cc1	2.6
COc1ccc(C2Nc3ccccc3NC3=C2C(=O)CC(c2ccc(Cl)cc2)C3)cc1 (centres undefined)	8.2
COc1ccc(OC)c(NC(=O)CN(c2ccccc2Cl)S(C)(=O)=O)c1	-7.0
COc1ccc(-c2nc(-c3ccc(O)cc3)[nH]c2-c2ccc(OC)cc2)cc1	-9.8
COc1cc(OC)c(OC)cc1CN1CCN(C(=O)c2ccc(OC)c(OC)c2)CC1	2.3
CC(NC(=O)c1ccc(S(=O)(=O)N2CCCCC2)cc1)C12CC3CC(CC(C3)C1)C2 (centres undefined)	108.4*
COc1ccc(C2CC(=O)C3=C(C2)Nc2ccccc2NC3c2cccc(F)c2)cc1OC (centres undefined)	2.5
COC(=O)CSc1nc(N)c2c3c(sc2n1)CCC3	1.9
Cc1ccc(NC(=O)CC(=O)NN)cc1	-5.1
COc1ccc(C(=O)Oc2ccc(C=C3C(=O)NC(=O)NC3=O)cc2)cc1	-3.6
O=C1/C(=C/c2ccc(O)c(Br)c2)Sc2ccccc21	-3.1
CCOc1ccc(Nc2nc(-c3cccs3)cs2)cc1	0.0
Cc1cc(Cl)cc(C)c1OCCCCCCn1ccnc1	54.7*
COc1cc(C(=O)Nc2ccc(/C=C/C(=O)c3ccccc3)cc2)cc(OC)c1OC	5.2
CCOP(=O)(CN(C)S(=O)(=O)c1ccc(Br)cc1)OCC	-5.4
O=C(CN1CC[n+]2c(-c3cccs3)csc21)c1ccccc1	58.6*
COc1ccc(NC(=O)CCN2C(=O)/C(=C\c3ccc(C)cc3)SC2=S)cc1	51.0*
CCOC(=O)CP(=O)(c1ccccc1)c1ccccc1	6.0
SMILES	ER stress death
O=C(/C=C/c1ccccc1)n1nnc2ccccc21	8.9
COc1ccc(C2CC(=O)C3=C(C2)Nc2ccccc2NC3c2ccccc2C)cc1 (centres undefined)	98.9*
COP(=O)(OC)C(Nc1cc(Cl)cc(Cl)c1)c1cccc(O)c1 (centres undefined)	-2.8
CC(C)(C)c1ccc(C(=O)N2N=C(c3ccc([N+](=O)[O-])cc3)CC2(O)C(F)(F)F)cc1 (centres undefined)	12.2
O=C(CCNC(=O)/C(=C\c1ccccc1)NC(=O)c1ccco1)OCc1ccccc1	7.6
CCc1ccc(C2Nc3ccccc3NC3=C2C(=O)CC(c2ccc(OC)c(OC)c2)C3)cc1 (centres undefined)	89.1*
CN(C)c1ccc(C2Nc3ccc(C(=O)c4ccccc4)cc3NC3=C2C(=O)CCC3)cc1 (centres undefined)	96.9*
CCC(=O)N1c2ccccc2NC2=C(C(=O)CC(C)(C)C2)C1c1ccc(C#N)cc1 (centres undefined)	-2.6
OCCNCCOc1cccc(Cl)c1Cl	-12.8
COc1ccc(CN2CCN(C(=O)c3ccc(-c4ccccc4)cc3)CC2)c(OC)c1	128.9*
Cc1cc2ncn(CC(O)COc3ccc(Br)cc3)c2cc1C (centres undefined)	3.1
O=C(c1cccc(F)c1)N1CCN(Cc2cccc(F)c2)CC1	6.4
O=C(Nc1cccc2ccccc12)C1C2CCC3C(CCC21)C3(Cl)Cl (centres undefined)	2.2
CCOc1cc(/C=C2/C(=O)NC(=O)N(c3ccc(OC)cc3)C2=O)cc(Cl)c1O	5.3
CCC(=O)N1c2ccccc2NC2=C(C(=O)CC(c3ccccc3)C2)C1c1cccnc1 (centres undefined)	2.8
COc1ccc(C2CC(=O)C3=C(C2)Nc2ccccc2NC3c2cccc(Oc3ccccc3)c2)cc1OC (centres undefined)	85.4*
CCn1c2ccccc2c2cc(CN3CCN(Cc4ccccc4OC)CC3)ccc21	-1.8
COc1ccc(C(=O)N2CCN(Cc3cccc(F)c3)CC2)cc1	5.2
O=C1CC(c2ccccc2)CC2=C1C(c1ccccc1Cl)Nc1ccccc1N2 (centres undefined)	-5.0
COc1cccc(NC(=O)CCN2C(=O)/C(=C/c3ccc(C)cc3)SC2=S)c1	8.5
Cc1cccc(NC(=O)Cc2ccccc2)c1	-5.5
COc1cc(C(=O)Nc2nc3ccc(Br)cc3s2)cc(OC)c1OC	-3.5
CCOc1ccccc1CN(CCc1ccc2c(c1)OCO2)Cc1ccncc1	102.6*
COc1ccc(C(C)=O)cc1N1C(=O)C=CC1=O	-7.1
Cc1ccccc1N1C(=O)c2ccc(C(=O)O)cc2C1=O	1.9
